Results taken from PubChem BioAssay (EPA / NIEHS).
Inconclusive results are not listed. More than one record can exist for a structure, and the calls need not agree. Activity calls are given as the source filed them. Rule for the calls, unless noted: active = hit-call score of the fitted dose curve at least 0.9, where 1 is the maximum; inactive = score below 0.9.

Experiments:
[1] = biological target: Estrogen receptor (Homo sapiens) (UniProt P03372); assay: CCTE_Deisenroth_AIME_384WELL_LUC_Active: CCTE's 384-well Estrogen Receptor Transactivation Assay with AIME metabolic competence (ERTA luciferase; metabolism positive), Deisenroth Lab (AID 2284030; active = hit-call score of the fitted dose curve at least 0.9, where 1 is the maximum)
How it was run: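 AIME metabolism-positive mode: chemicals 0.002 - 200 uM, 2 h with alginate-bound PB/BNF-induced rat S9 → medium to VM7Luc4E2 ERTA, 24 h → luciferase. Positive fit vs 17beta-estradiol; n=4 typical.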

[2] = biological target: Estrogen receptor (Homo sapiens) (UniProt P03372); assay: CCTE_Deisenroth_AIME_384WELL_LUC_Inactive: CCTE's 384-well Estrogen Receptor Transactivation Assay without AIME metabolic competence (ERTA luciferase; metabolism negative), Deisenroth Lab (AID 2284038; active = hit-call score of the fitted dose curve at least 0.9, where 1 is the maximum;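 note: hits raise estrogen receptor luciferase signal so potencies reflect agonists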)
How it was run: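 VM7Luc4E2 ER transactivation, luciferase bioluminescence after 24 h, using medium pre-incubated 2 h with S9-free alginate microspheres. Concentrations 0.002–200 uM; gain of signal fitted relative to 17beta-estradiol.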

[3] = CCTE_Deisenroth_AIME_384WELL_CTox_Inactive: Cytotoxicity Assessment (CTOX) in CCTE's 384-well Estrogen Receptor Transactivation Assay without AIME metabolic competence (metabolism negative), Deisenroth Lab (AID 2284039; active = hit-call score of the fitted dose curve at least 0.9, where 1 is the maximum;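 note: cell viability via live-cell protease substrate cleaved to fluorescent probe; cells exposed 24 h to medium preincubated 2 h with alginate-water beads without S9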)
How it was run: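 VM7Luc4E2 cells, metabolism-negative arm: test chemicals (0.002–200 uM, 10 points) pre-incubated 2 h with alginate-water microspheres, then medium transferred to cells for 24 h. Viability read as protease-substrate cleavage to fluorescent probe; loss-of-signal, bidirectional fitting.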

[4] = CCTE_Shafer_MEA_dev_firing_rate_mean: CCTE's Neural Network Formation Assay for Mean Firing Rate, Shafer Lab (AID 2284031);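 for AC50: curve fitted for loss of firing so AC50 reflects decreased mean firing rate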
How it was run: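 Steps: seed rat cortical cells (1.5 x 10^5/well) with laminin on PEI-coated MEA; dose day 0; record DIV 5/7/9/12, full media and compound exchange after DIV 5 and 9 recordings; compute well-mean firing rate AUC.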

[5] = CCTE_Shafer_MEA_dev_per_burst_spike_percent: CCTE's Neural Network Formation Assay for Percent of Spikes in a Burst, Shafer Lab (AID 2284032);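 for AC50: fitted as a decrease in burst spike percentage below DMSO baseline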
How it was run: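 Value is trapezoidal AUC over recordings on days 5, 7, 9 and 12 of the well-mean fraction of spikes falling in single-electrode bursts; rat cortical cultures exposed continuously from plating, treatment renewed DIV 5 and 9, fitted downward against DMSO.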

[6] = CCTE_Shafer_MEA_acute_network_burst_percentage: CCTE's Neural Acute Assay for Percentage of Network Bursts, Shafer Lab (AID 2284022);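 note: curves fitted for loss so actives lower network burst percentage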
How it was run: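 Readout is the fraction of spikes falling in network bursts, expressed as per-well percent change from a 40-min pre-exposure baseline. Primary rat cortical neurons on MEA were exposed to 0.03-40 uM compound on DIV 13 or 15 and recorded for 40 min at 37 C.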

[7] = CCTE_Shafer_MEA_acute_cross_correlation_area: CCTE's Neural Acute Assay for Area of Cross Correlation, Shafer Lab (AID 2284024);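 note: area under pooled inter-electrode spike cross-correlation near zero lag as percent change from own baseline; curves fitted for loss of cross-correlation area so actives lower synchrony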;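 for outcome: rat primary cortical neuron networks on 48-well MEA at DIV 13 or 15 with 40 min exposure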
How it was run: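 Plates equilibrated 20 min at 37 C, then 40 min baseline was recorded, compound was added (0.03-40 uM), and a further 40 min was recorded. Wells needed ≥10 active electrodes (≥5 spikes/min) on exposure day.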

[8] = CCTE_Shafer_MEA_acute_cross_correlation_HWHM: CCTE's Neural Acute Assay for Cross Correlation at Half Width at Half Maximum, Shafer Lab (AID 2284026);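 note: percent change per well from pre-dose baseline in spike cross-correlogram half width; hits are a decrease in cross-correlogram half width relative to DMSO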;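 for outcome: spontaneous network firing of rat primary cortical neurons on multiwell microelectrode arrays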
How it was run: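 Rat cortical neuron cultures on microelectrode arrays were equilibrated 20 min at 37 C, recorded 40 min at baseline, then 40 min after compound addition (0.03-40 uM, ≥3 wells). Spikes were detected at 8x rms noise after 300-5000 Hz band-pass filtering.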

[9] = CCTE_Shafer_MEA_dev_active_electrodes_number: CCTE's Neural Network Formation Assay for Number of Active Electrodes, Shafer Lab (AID 2284040; active = hit-call score of the fitted dose curve at least 0.9, where 1 is the maximum;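 for AC50: potency for loss of active electrodes versus DMSO so lower counts are hits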)
How it was run: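 Counts electrodes per well firing at least 5 spikes/min, recorded on days 5, 7, 9 and 12 in rat cortical cultures dosed continuously from plating (treatment refreshed DIV 5, 9). Value is the area under the curve over recordings, fitted downward relative to DMSO.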

[10] = CCTE_Deisenroth_AIME_384WELL_CTox_Active: Cytotoxicity Assessment (CTOX) in CCTE's 384-well Estrogen Receptor Transactivation Assay with AIME metabolic competence (metabolism positive), Deisenroth Lab (AID 2284037; active = hit-call score of the fitted dose curve at least 0.9, where 1 is the maximum;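 note: chemicals first conditioned 2 h by alginate-bound induced rat liver S9 before cells; activity means signal loss indicating cell death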)
How it was run: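 VM7Luc4E2 breast cells received medium pre-incubated 2 h with chemical over alginate microspheres holding induced male Sprague Dawley rat liver S9; viability read 24 h later by protease-substrate fluorescence. Loss of signal, bidirectional fit, 0.002–200 uM.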

Estrogen receptor (Homo sapiens), sequence (P03372 whole entry, looked up): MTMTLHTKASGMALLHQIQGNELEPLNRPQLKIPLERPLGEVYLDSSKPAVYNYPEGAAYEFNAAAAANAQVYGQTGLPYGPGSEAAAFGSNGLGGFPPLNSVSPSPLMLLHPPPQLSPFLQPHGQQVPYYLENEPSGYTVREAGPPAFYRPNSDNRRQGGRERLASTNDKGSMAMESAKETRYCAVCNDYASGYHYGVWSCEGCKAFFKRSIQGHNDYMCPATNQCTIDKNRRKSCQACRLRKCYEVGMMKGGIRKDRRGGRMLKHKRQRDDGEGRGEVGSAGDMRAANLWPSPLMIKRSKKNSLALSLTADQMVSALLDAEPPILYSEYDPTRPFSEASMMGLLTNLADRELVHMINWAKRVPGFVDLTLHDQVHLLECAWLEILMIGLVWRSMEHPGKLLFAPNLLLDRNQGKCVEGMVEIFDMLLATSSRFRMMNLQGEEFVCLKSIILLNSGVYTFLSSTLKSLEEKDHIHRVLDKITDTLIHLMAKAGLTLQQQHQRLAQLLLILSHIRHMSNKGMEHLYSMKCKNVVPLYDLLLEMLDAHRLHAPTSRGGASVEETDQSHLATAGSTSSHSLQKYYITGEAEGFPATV

With `CCCCCCCCCC=CCC1CC(=O)OC1=O` (stereo unspecified) the outcome [1] was “inactive”, the outcome [2] was “inactive” and the outcome [3] was “inactive”.
For `CN(CCO)S(=O)(=O)C(F)(F)C(F)(F)C(F)(F)C(F)(F)C(F)(F)C(F)(F)C(F)(F)C(F)(F)F`, the outcome [4] was “inactive” and the outcome [5] was “inactive”.
For `CCCCC=O`, the AC50 [6] was 32.7 µM (active), the outcome [7] was “inactive” and the outcome [8] was “inactive”.
In the case of `CCCCc1oc2ccccc2c1C(=O)c1cc(I)c(OCCN(CC)CC)c(I)c1`, the outcome [6] is reported as “inactive” and the outcome [7] is reported as “inactive”.
In the case of `O=P(O)(O)CCC(F)(F)C(F)(F)C(F)(F)C(F)(F)C(F)(F)C(F)(F)F`, the outcome [4] is reported as “inactive” and the outcome [5] is reported as “inactive”.
With `NC(C(F)(F)F)C(F)(F)F` the outcome [4] was “inactive”, the outcome [5] was “inactive” and the outcome [9] was “inactive”.
For `Oc1c(Cl)cc(Cl)cc1Sc1cc(Cl)cc(Cl)c1O`, the AC50 [6] was 7.49 µM (active), the outcome [7] was “inactive” and the AC50 [8] was 9.62 µM (active).
For `O=C(OC(=O)C(F)(F)C(F)(F)F)C(F)(F)C(F)(F)F`, the outcome [4] was “inactive”, the outcome [5] was “inactive” and the outcome [9] was “inactive”.
For `CC(=O)Nc1ccc(O)cc1`, the outcome [6] was “inactive”, the outcome [7] was “inactive” and the outcome [8] was “inactive”. The outcome [4] was “inactive”, the outcome [5] was “inactive” and the outcome [10] was “inactive”. For the same compound, the outcome [9] was “inactive”.
In the case of `O=C(C=C(O)C(F)(F)F)C(F)(F)F`, the outcome [4] is reported as “inactive” and the outcome [5] is reported as “inactive”.
With `OCC(F)(F)C(F)(F)C(F)(F)C(F)(F)C(F)(F)C(F)(F)C(F)(F)C(F)(F)C(F)(F)C(F)(F)C(F)(F)F` the outcome [4] was “inactive”, the AC50 [5] was 15 µM (active) and the outcome [5] was “inactive”. For the same compound, the AC50 [9] was 15 µM (active) and the outcome [9] was “inactive”.
For `CCC(C)c1ccccc1O` (stereo unspecified), the AC50 [6] was 5 µM (active), the outcome [7] was “inactive” and the AC50 [8] was 8.95 µM (active). For the same compound, the outcome [10] was “inactive” and the AC50 [3] was 0.00093 µM (active).
For `CCCCCCCCCCCC`, the outcome [6] was “inactive”, the outcome [7] was “inactive” and the outcome [8] was “inactive”. For the same compound, the outcome [10] was “inactive” and the AC50 [3] was 100 µM (active).
For `CCCCc1ccc2ccccc2c1S(=O)(=O)O`, the outcome [1] was “inactive”, the outcome [2] was “inactive” and the outcome [3] was “inactive”.
In the case of `CN(C)CCOC(c1ccccc1)c1ccccc1`, the AC50 [6] is reported as 7.74 µM (active), the outcome [7] is reported as “inactive” and the outcome [4] is reported as “inactive”. For the same compound, the AC50 [5] was 10 µM (active) and the AC50 [9] was 6.36 µM (active).
With `OCC(CO)(CBr)CBr` the outcome [6] was “inactive”, the outcome [7] was “inactive” and the outcome [8] was “inactive”. For the same compound, the outcome [10] was “inactive”.
For `O=C(CCCN1CCC(O)(c2ccc(Cl)cc2)CC1)c1ccc(F)cc1`, the outcome [6] was “inactive”, the outcome [7] was “inactive” and the outcome [8] was “inactive”. The AC50 [4] was 390 nM (active), the AC50 [5] was 4.18 µM (active) and the AC50 [9] was 2.33 µM (active).
In the case of `O=C1NS(=O)(=O)c2ccccc21`, the outcome [6] is reported as “inactive”, the AC50 [7] is reported as 9.62 nM (active) and the outcome [8] is reported as “inactive”. For the same compound, the outcome [4] was “inactive”, the outcome [5] was “inactive” and the outcome [9] was “inactive”.
For `O=C(O)CCC(F)(F)C(F)(F)C(F)(F)C(F)(F)C(F)(F)F`, the outcome [4] was “inactive” and the outcome [5] was “inactive”.
For `Oc1ccc(Cc2ccccc2O)cc1`, the outcome [6] was “inactive”, the AC50 [7] was 8.12 nM (active) and the outcome [8] was “inactive”.
With `COc1cc([N+](=O)[O-])ccc1N` the outcome [1] was “inactive”, the AC50 [10] was 118 µM (active) and the outcome [2] was “inactive”. The AC50 [3] was 100 µM (active).
With `COC(=O)C(F)(F)C(F)(F)C(F)(F)C(F)(F)C(F)(F)F` the outcome [4] was “inactive” and the outcome [5] was “inactive”.
In the case of `N=C(N)c1ccc(OCCCCCOc2ccc(C(=N)N)cc2)cc1`, the outcome [6] is reported as “inactive”, the outcome [7] is reported as “inactive” and the AC50 [8] is reported as 32 µM (active).
With `FC(F)=C(F)C(F)(F)C(F)(F)C(F)(F)C(F)F` the outcome [4] was “inactive” and the outcome [5] was “inactive”.
With `O=P(O)(O)CCC(F)(F)C(F)(F)C(F)(F)C(F)(F)C(F)(F)C(F)(F)C(F)(F)C(F)(F)F` the outcome [4] was “inactive”, the AC50 [5] was 4.78 µM (active) and the AC50 [9] was 4.18 µM (active).
For `CCCCC(CC)C(=O)O` (stereo unspecified), the outcome [10] was “inactive” and the outcome [3] was “inactive”.
In the case of `O=CC(F)(F)C(F)(F)C(F)(F)C(F)F`, the outcome [4] is reported as “inactive”, the outcome [5] is reported as “inactive” and the outcome [9] is reported as “inactive”.
With `O=CC(F)(F)C(F)(F)C(F)(F)F` the outcome [4] was “inactive”, the outcome [5] was “inactive” and the outcome [9] was “inactive”.
For `CC(C)c1c(C(=O)Nc2ccccc2)c(-c2ccccc2)c(-c2ccc(F)cc2)n1CC[C@@H](O)C[C@@H](O)CC(=O)O`, the AC50 [4] was 13 nM (active), the AC50 [5] was 0.00992 µM (active) and the AC50 [9] was 0.00981 µM (active).
With `O=C(F)C(F)(F)C(F)(F)C(F)(F)C(=O)F` the outcome [4] was “inactive”, the outcome [5] was “inactive” and the outcome [9] was “inactive”.
For `Cc1ccc(S(=O)(=O)O)cc1`, the outcome [3] was “inactive”.
With `Nc1ccn([C@@H]2O[C@H](CO)[C@@H](O)C2O)c(=O)n1` (stereo partly specified) the AC50 [4] was 471 nM (active), the AC50 [5] was 0.341 µM (active) and the AC50 [9] was 0.472 µM (active).
With `COC(=O)C(F)(F)C(F)(F)C(F)(F)F` the outcome [4] was “inactive”, the outcome [5] was “inactive” and the outcome [9] was “inactive”.
For `O=S(=O)(O)c1ccccc1`, the outcome [10] was “inactive”.
For `C=CC(F)(F)C(F)(F)C(F)(F)C(F)(F)F`, the outcome [4] was “inactive”, the outcome [5] was “inactive” and the outcome [9] was “inactive”.
In the case of `CCCCCCCCCCCCOS(=O)(=O)O`, the AC50 [10] is reported as 143 µM (active) and the AC50 [3] is reported as 147 µM (active).
For `O=C(O)C(F)(F)OC(F)(F)C(F)(F)OC(F)(F)C(F)(F)OC(F)(F)C(F)(F)C(F)(F)C(F)(F)F`, the outcome [4] was “inactive”, the outcome [5] was “inactive” and the outcome [9] was “inactive”.
For `O=C(CC(=O)C(F)(F)C(F)(F)C(F)(F)F)c1cccs1`, the outcome [4] was “inactive”, the AC50 [5] was 8.19 µM (active) and the AC50 [9] was 8.83 µM (active).
